Compound activity: PubChem, National Center for Advancing Translational Sciences (NCATS)
AmpC inh no detg: inhibitors of E. coli AmpC beta-lactamase without detergent; P00811; AmpC nitrocefin hydrolysis, absorbance 480 nm, 0.0001% Triton; Potency, µM (highest dose often 57.1 µM), for the others: top-dose activity change, negative = inhibition, actives largely listed as inhibitors; hit rate 0.52% among 330,000; AID 485341;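 also: plate controls were no compound for no effect and no enzyme for full effect; nearly all actives have a fitted effect of over 20% in size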
Target sequence (P00811 whole entry, looked up): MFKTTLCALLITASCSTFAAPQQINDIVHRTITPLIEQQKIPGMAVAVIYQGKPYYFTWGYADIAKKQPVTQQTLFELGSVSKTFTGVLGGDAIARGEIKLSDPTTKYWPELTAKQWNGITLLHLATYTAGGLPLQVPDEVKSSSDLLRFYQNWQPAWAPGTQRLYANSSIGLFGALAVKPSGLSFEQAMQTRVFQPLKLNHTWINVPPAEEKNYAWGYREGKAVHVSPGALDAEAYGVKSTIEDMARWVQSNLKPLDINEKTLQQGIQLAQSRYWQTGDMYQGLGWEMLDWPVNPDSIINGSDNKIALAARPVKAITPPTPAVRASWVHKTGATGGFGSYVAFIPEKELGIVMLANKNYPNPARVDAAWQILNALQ
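20 mM phosphate pH 7.0 + 0.01% (detergent screen) or 0.0001% Triton X-100; 5.3 nM AmpC reagent; cpd preinc 15 min RT; nitrocefin (800 uM stock) to start; A480 q20 s × 4 min; Activity was normalised to no-enzyme and no-compound control wells.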
Giardia FBPA inh: blocks Giardia fructose-bisphosphate aldolase activity; A8B2U2; purified Giardia FBPA; Potency, µM (titrated, usually from 59.6 µM), without a hit: top-dose activity, negative = inhibition, most hits filed as inhibitors; hit rate 0.71% among 290,000; AID 2451; also: nearly all actives have a fitted effect of over 55% in size
Target sequence (A8B2U2 whole entry, looked up): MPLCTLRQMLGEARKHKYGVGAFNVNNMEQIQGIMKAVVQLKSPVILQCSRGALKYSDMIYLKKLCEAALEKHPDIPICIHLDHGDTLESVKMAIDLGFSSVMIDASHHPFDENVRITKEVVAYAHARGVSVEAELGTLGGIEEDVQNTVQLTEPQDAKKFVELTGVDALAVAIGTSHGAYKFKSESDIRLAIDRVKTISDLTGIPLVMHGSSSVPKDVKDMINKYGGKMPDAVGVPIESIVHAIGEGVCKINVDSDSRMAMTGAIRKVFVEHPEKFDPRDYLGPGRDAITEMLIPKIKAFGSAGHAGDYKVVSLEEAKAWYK
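Giardia FBPA (40 nM reagent) was preincubated 10 min at RT with compound (up to 57.5 uM final), then substrate plus GAPDH/TPI/NAD/arsenate coupling system with diaphorase/resazurin was added; resorufin fluorescence (525/598 nm) was read after 20 min.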
Sm TGR block: blocks Schistosoma mansoni thioredoxin glutathione reductase | purified TGR, DTNB reduction, TNB absorbance 405 nm | AID 485364 | Potency, µM (series often up to 114 µM), for inactives: top-dose activity change, negative = inhibition, actives largely listed as inhibitors | Q962Y6 | hit rate 3% among 360,000; also: nearly all actives have a fitted effect of over 60% in size
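Kinetic colorimetric format: TGR-catalysed, NADPH-driven DTNB reduction monitored via TNB absorbance. Enzyme dispensed at 20 nM; compound exposure 15 min at room temperature before reaction start.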
AmpC detergent: inhibitors of E. coli AmpC beta-lactamase with detergent | AmpC hydrolysis of nitrocefin, absorbance 480 nm, 0.01% Triton | Potency, µM (doses to about 114 µM), for inactives: at the highest dose activity change, negative = inhibition, most hits filed as inhibitors | hit rate 0.041% among 370,000;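 also: 0% = no-compound wells and -100% = no-enzyme wells; nearly all actives have a fitted effect of over 25% in size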
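AmpC (5.3 nM in the dispensed reagent) in 20 mM phosphate pH 7.0 with 0.01% (detergent screen) or 0.0001% Triton X-100 was preincubated with compounds for 15 min at room temperature. Nitrocefin was then added from an 800 uM solution, and hydrolysis was followed at 480 nm.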
RE007 growth inh: less growth of the S. pombe RE007 Vpr strain; Potency, µM (highest dose often 92.2 µM), for inactives: at the highest dose activity change, negative = less growth, actives largely listed as inhibitors; hit rate 0.21% among 360,000; S. pombe RE007 Vpr strain, BacTiter-Glo ATP luminescence, 24 h; active = well fitted falling curve with a large enough effect; inconclusive = small, poorly fitted or top-dose-only effect; inactive = no such curve, though single readings can be large or run the other way; also: nearly all actives have a fitted effect of over 50% in size
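Fission yeast RE007 carrying one integrated HIV-1 vpr copy, seeded at OD 0.01 in PMG+AL medium with 23 nL pinned compound. Grown 24 h at 30 degrees; viability read by BacTiter-Glo luminescence after 5 min.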
Starred values were filed as active, the others as inactive; ? = inconclusive; / = not tested or not shown; [ ] = dose if it differs, or a comment. Shown are actives, neighbours in structure and some others; about 3.4% of the full set was active somewhere. Unless noted, calls follow the shape of the dose curve; as a rule, active = well fitted curve in the direction sought with a large enough effect; inconclusive = small, poorly fitted or top-dose-only effect, or another doubt; inactive = no such curve, though single readings can be large; an effect the other way counts as inactive or inconclusive. Unless noted, % is scaled to controls: 0 for no effect and ±100 for the full control effect; potency is read from the fitted curve at half-maximal effect.

SMILES	AmpC inh no detg	Giardia FBPA inh	Sm TGR block	AmpC detergent	RE007 growth inh
COc1ccc(CC(=O)Nc2cc(Cl)ccc2O)cc1	-10%	-1%	-26%	4%	-2%
CCOC(=O)C1(Cc2cccc(OC)c2)CCN(Cc2cccc3c2OCO3)CC1	14%	-6%	3%	-2%	-10%
Cc1ccc(N2C(=O)CC(Sc3nc(C)cc(C)n3)C2=O)cc1 (stereo not given)	-10%	-11%	-46%	2%	4%
CC(C)(C)c1cn(-c2ccc(F)cc2)c(=S)[nH]1	-16%	6%	-4%	?	22%
O=C(c1ccc(F)cc1)[C@@H]1[C@@H](C(=O)c2ccccc2)[C@@]2(C(=O)Nc3ccccc32)[C@H]2c3ccccc3C=CN12	-29%	?	45µM*	-12%	/
O=C(O)C12CC3CC(C1)CC(n1ncc(NCc4ccco4)c(Cl)c1=O)(C3)C2	-17%	-18%	2.8µM*	6%	-17%
COc1ccccc1CNC(=O)Cn1nnc(-c2ccncc2)n1	-20%	4%	-3%	-1%	7%
N#CC1=C(N2CCOCC2)/C(=C\c2ccccc2)CC1	-7%	-13%	-27%	?	7%
COc1ccc(N(CC2CO2)S(=O)(=O)c2ccccc2)cc1 (stereo not given)	-13%	6%	40µM*	-2%	3%
CCOc1ccccc1NC(=O)C1C2C=CC(O2)C1C(=O)O (stereo not given)	-29%	-14%	20µM*	?	-15%
O=C1/C(=C\c2cc(Br)cc(Br)c2O)SC(=S)N1Cc1ccccc1	-40%	-13%	40µM*	-4%	-29%
O=C(NCSc1ccccc1)c1ccccc1	-13%	/	-1%	-7%	0%
COc1cccc(C2CC(c3c(Cl)cccc3Cl)n3nc(N)nc3N2)c1 (stereo not given)	5.6µM*	-1%	4%	?	-2%
Nc1ccc(N2CCCCCC2)cc1	-15%	11µM*	?	-7%	/
N#Cc1ccc(N2CCCNCC2)nc1	-1%	-5%	28µM*	-5%	1%
c1ccn2cc(-c3ccc4c(c3)OCO4)cc2c1	-15%	-29%	45µM*	6%	-11%
CC(=O)c1ccc(NC(=O)CC2Nc3cccc4cccc(c34)NC2=O)cc1 (stereo not given)	16µM*	?	18µM*	?	-6%
CCCNC(=O)C1CCC(Cn2c(=O)c3sccc3n(Cc3cccc(OC)c3)c2=O)CC1 (stereo not given)	/	/	-1%	13%	/
COc1cccc(CNC(=O)[C@H](CCSC)NC(=O)N2CCn3c2nc2ccccc23)c1	78%	-10%	0%	-14%	1%
COc1cccc(-c2nc(CS(=O)(=O)CC(=O)NCCCN3CC(C)CC(C)C3)c(C)o2)c1 (stereo not given)	108%	4%	-17%	-13%	-8%
Cn1nnnc1SCC(=O)Nc1ccc(Cl)cn1	-21%	/	-2%	8%	-9%
CCOc1ccc(OCCC(=O)OCC(=O)N2CCN(S(=O)(=O)c3ccc(C)cc3)CC2)cc1	-9%	/	50µM*	-13%	7%
O=c1[nH]nc(Cc2ccc(-c3cccc(Cl)c3)o2)c2ccccc12	?	-1%	-30%	0%	-3%
O=C(NCC(c1ccco1)S(=O)(=O)c1cccs1)c1ccc(C(F)(F)F)cc1 (stereo not given)	/	/	4.5µM*	13%	/
COc1ccccc1N(CC(=O)NCc1ccccc1)S(=O)(=O)c1cccs1	/	/	/	/	1%
SMILES	AmpC inh no detg	Giardia FBPA inh	Sm TGR block	AmpC detergent	RE007 growth inh
CC1=C(C(=O)OC2CCCCC2)C(c2cccs2)n2c(nc3ccccc32)N1 (stereo not given)	?	6%	0%	-13%	-9%
COc1ccc(CNC(=O)Cc2c(C)c3ccc(O)cc3oc2=O)cc1	/	/	20%	16%	/
Cn1c(C(=O)NCCCN2CCCCCC2)cc2c(=O)n(C)c3ccccc3c21	11µM*	-6%	?	?	2%
Cc1ccc2[nH]c(=O)c(CN(Cc3cccs3)S(=O)(=O)c3ccc4c(c3)OCCO4)cc2c1	-27%	7%	-8%	-7%	0%
Cc1nnc(SC2CC(=O)N(c3ccccc3)C2=O)s1 (stereo not given)	-8%	-6%	2.5µM*	3%	40µM*
CC(=O)N1c2ccccc2NC2=C(C(=O)CCC2)C1c1ccco1 (stereo not given)	13%	-16%	35µM*	-2%	9%
COC(=O)c1ccccc1NC(=S)NC(=O)c1ccccc1	-35%	-4%	11µM*	?	-3%
CN(C)CCCOC(=O)c1cc2ccccc2o1	-12%	-9%	?	3%	-23%
Fc1cc2ncn(Cc3ccccc3)c2cc1F	-16%	-5%	56µM*	?	13%
CC(C)(CO)CNC(=O)CC1C(=O)NCCN1CC(c1ccccc1)c1ccccc1 (stereo not given)	50%	-12%	?	?	0%
COc1cc2c(cc1Cl)/C(=C\CCN(C)C)c1ccccc1S2	36%	24%	28µM*	-8%	1%
CCOc1c(Br)cc(CNc2ccc(N3CCN(C(C)=O)CC3)cc2)cc1OC	172%	-15%	-22%	4%	-6%
O=C(CSc1nnc(-c2ccncc2)n1Cc1ccco1)OC1CCCCC1	33%	5%	40µM*	7%	-3%
CC1(C)NC(C(=O)O)Cc2c1[nH]c1ccccc21 (stereo not given)	139%	-8%	40µM*	?	-4%
O=C(Nc1nnc(-c2ccco2)o1)c1ccc([N+](=O)[O-])s1	-13%	?	28µM*	-5%	-12%
O=C1CC(N2CCC(O)CC2)C(=O)N1c1ccc(Br)cc1 (stereo not given)	1%	2%	56µM*	-12%	?
CC1(C)CC(=O)C2=C(C1)N(c1ccccc1)C(=O)C(C(=O)OCc1ccccc1)C2 (stereo not given)	/	/	/	/	2%
COc1cc(OC)cc(-c2c(C#Cc3ccsc3)c3cc(-c4ccc5cc[nH]c5c4)ccc3n2C)c1	-31%	/	25µM*	-7%	-8%
O=C(OCC(=O)N1CCCC1)c1ccc(O)cc1	-4%	-3%	-1%	-1%	9%
Cc1cccc(C)c1NC(=O)CSc1nnc(-c2ccncc2)n1Cc1ccco1	6%	11%	8%[11.4 µM]	-15%	12%
Cc1[nH][nH]c(=O)c1C(c1ccc(-c2ccccc2C(=O)O)o1)c1c(C)[nH][nH]c1=O	-22%	7.9µM*	?	-1%	-20%
